# Results taken from PubChem BioAssay AID1508600 (Functional Genomics Laboratory (NCATS/FGL), 2020).
# Out of some 53,000 sequences screened, about 3,700 (7%) were called active. This is one part of a sample in which actives are shown more often than they occur. A number with no mark means an inactive call.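 Rule for the calls: active = gene knockdowns whose robust z-score for IL-1 alpha signal is at least 2 or at most -2, so actives lie on both sides; inactive = the rest.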
# Test: Components of the Cytosolic LPS Sensing Pathway: Gene Identification via Genome-wide siRNA Screen;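 note: robust z of the log signal after scaling to non-targeting control siRNA wells of the plate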
# Conditions: RAW264.7 macrophages, IL-1a HTRF, actives lie on both sides, screened at 100 nM (by protocol), cells primed 5 h with Pam3CSK4 first
# How it was run: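 RAW264.7 mouse macrophages reverse-transfected with single siRNAs (100 nM final) for 48h, primed with Pam3CSK4 for 5 hours, then transfected with LipidA for 24 hour. Supernatant IL-1a read by HTRF; values normalized to negative-control median, log-transformed robust z-scores.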
row,Sequence,z-score
1,CCCAGAAGCCUUAUCGUCUTT against Mzt1,2.37 (active)
2,GCUGUUUGAGGUCAUUCAUTT against Urb2,4.71 (active)
3,GGGUGUUUGGUUGUGAUCUTT against Arhgap33,-2.07 (active)
4,GGGAUUUGUUGUCUAAGAUTT against Mapk10,-0.54
5,GGUUCACAUCCUCCUCAGATT against Twist2,1.08
6,CGCUGAAAUGGUGAAUAAATT against Recql,-0.0529
7,CCUUACCAGGAAACAUAUUTT against Dennd10,-1.33
8,CCGAAGUCAAUGAAGCUCUTT against Gcsh,-2.13 (active)
9,GGUACAUGAUCAAUUUAGATT against Tspyl4,0.726
10,GGUCAUAGAUGAGCUUAGUTT against Appl1,-0.763
11,GGAUCUCCCUCUAAAUAUUTT against Hsp90aa1,-0.138
12,CCGAUGACGAACAGUUUGATT against Eif4ebp3,2.08 (active)
13,AAGGUUUGGAAACUCAUUGTT against Zbtb25,-1.77
14,GGUUGCACUCAUCUUAAAATT against Zfp9,1.59
15,GGGCAGAUCCUAAUAAGCATT against Irs3,-1.21
16,GGUACGGUGUUUUGGAUACTT against Fam174a,0.00664
17,CCUACCUUCAUUCGCUUCGTT against Cpz,2.61 (active)
18,GGACAUCAUAUUCGUUUUCTT against C130026L21Rik,1.12
19,GGGACUAGACUUCUUCGGATT against Ddx52,0.186
20,GCAGUGAUCCAUGAGCCUATT against Eif5a,4.64 (active)
21,GGAGAAAAUCAAACCAGAUTT against Ddx19b,0.823
22,GGCAACACUGUGGCUAAGUTT against Ankrd13d,2.74 (active)
23,GGUGAUCAGCAUGGUGGGUTT against Pold1,0.208

row,Sequence,z-score
1,GGGAUAGCUGUCACCUUCUTT against Rad9a,-0.742
2,CGGUUAGACAGUGCACCAATT against Dnm1,0.4
3,GGAUCUAUCUCUAGUCCCGTT against Zfp358,-1.74
4,GGAAUACACUCAAUAUUGATT against Nupl1,-2.59 (active)
5,GGCUGAGGUUCGAGUGUAUTT against Rps6ka4,3.51 (active)
6,GGGCUUCAGAAAAUCCAGGTT against Dclre1a,-0.447
7,GGUUCAACUUCACACUGAGTT against Mettl22,1.08
8,GCCACGCAAUAAAGCAUCUTT against Sars,-0.284
9,GGGAUGAAGUGUUCCAUCCTT against Ccdc187,2.88 (active)
10,GGAGAAGCCAAAAGAAUGCTT against Xrn2,-0.76
11,GGAGAAAGGCAUCUUCAAATT against Spdef,0.0302
12,GGCCAUUAACAGCAGUCUGTT against Kifc5b,-1.71
13,GGUGGAAUGAAAGAACAAGTT against Klhl13,1.74
14,GGGAUCAAAGAUCAGUUAATT against Pih1d2,-0.98
15,GGUUUUGUCCAGAAGAAUATT against Kl,-0.574
16,GGCUGGAAUCACUGAUAUUTT against Hddc3,0.527
17,GGACUAAUUGGCCUCUGCUTT against Rpl22l1,0.638
18,GGACUGAUUGAUAAAGUCATT against Srp54a,-0.458
19,GGUAGAGGAUGCGAUGCUGTT against Msi2,4.61 (active)
20,GGAAGUUUACCAGUCUAUCTT against Pik3c2a,1.4
21,GGCUUAAUUACACAUGUUCTT against Il6,-1.09
22,GGACCUGAAUUCCACUCCUTT against Socs1,-0.147
23,GGACUAGAAUAUCACAACGTT against Iqub,0.905

row,Sequence,z-score
1,GGACCCAGAGAAGAUCAAATT against Etfrf1,0.514
2,GCGGCGAUACUUCUACUUGTT against Grk2,-0.584
3,GGAAAGAAGAAGAGUCUAATT against Nucb2,0.994
4,GGUUCAUAAUGCCUUCAAGTT against Olfr1449,0.719
5,GCGUGAGAUACCAUAUUAUTT against Bank1,-1.47
6,GGGAUAAGACAGGAGACUUTT against Slc16a11,0.227
7,GGCCACAAUGGAUCAGAUGTT against Gldn,1.53
8,GGGCAACUAUCUUCAAAAATT against Nxnl2,0.328
9,GUGCUUUCGUGUUUUUCAATT against Klrb1b,-0.388
10,CCAUUUUUCCUACGUGGGUTT against Zfand2a,0.449
11,GGCAACUGUUUCUGCUCCGTT against Ap4e1,-0.746
12,GGCUUGAUCAUGACUUAAATT against Armc8,0.638
13,CGCCAAAAGUUCUUGCCAUTT against Olfr618,-2.02 (active)
14,GCUUAUGAGACUCAUUUAATT against Oser1,0.554
15,GGUGAACUUGAGGUCACACTT against Angpt4,0.134
16,GGAGGAACAUAUCAAGGAATT against Tmem143,2.27 (active)
17,GCAAGAUUUAUCCCAGUCGTT against Rnf2,-1.83
18,GGGAAAAGUGGUAAAUUAUTT against Shprh,0.194
19,GGAAAAACUGUGCAAAUAATT against Krt75,1.26
20,CCCGUCAAUACCACUUACCTT against Sidt2,2.19 (active)
21,GGUAAGCAUGGAAAGGCUGTT against Prdm15,-0.0134
22,GGACAGCUGUUUCAAUUCUTT against Il1rap,-0.162
23,GGUCUCCAUCACAUUCAAGTT against BC024139,1.19
